Assay results taken from PubChem BioAssay AID1159580 (chemical genetic matrix, 2015).
The whole screen tested about 5,500 compounds, of which about 2,000 (36%) were called active. Inconclusive results (about 18%) are left out. No stated cut-off is given here; in the data, active means normalized growth mostly below about 0.91 (no sharp cut-off); inconclusive means no clear call, values can overlap the other calls; inactive means mostly above about 0.92. The list shows a part of the results.

Test: chemical genetic growth profiling, strain panel (AID 1159580);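 further: tested at 20 µM; growth read once vehicle control cultures reached saturation at 30 °C; 1 = growth at the plate median or of vehicle wells; lower values mean less growth of the strain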
Settings: S. cerevisiae deletion strains, growth OD

Measured: normalized growth

O=C(Nc1ccc(F)c(Cl)c1)c1ccccc1O
inactive: locus YAR019C, strain CDC15, hits give low values 0.9 | locus YBR136W, strain MEC1, hits give low values 0.899 | locus YBR160W, strain CDC28, hits give low values 0.899 | locus YDL028C, strain MPS1, hits give low values 0.897 | locus YDL101C, strain DUN1, hits give low values 0.951 | locus YDL214C, strain PRR2, hits give low values 0.83 | locus YDR054C, strain cdc34, hits give low values 0.885 | locus YDR477W, strain SNF1, hits give low values 0.834 | locus YER123W, strain YCK3, hits give low values 0.76 | locus YER133W, strain GLC7, hits give low values 0.862 | locus YFL029C, strain CAK1, hits give low values 0.884 | locus YFR019W, strain FAB1, hits give low values 0.904 | locus YGR040W, strain KSS1, hits give low values 0.819 | locus YGR052W, strain FMP48, hits give low values 0.8 | locus YGR092W, strain DBF2, hits give low values 0.519 | locus YHR079C, strain IRE1, hits give low values 0.632 | locus YHR082C, strain KSP1, hits give low values 0.76 | locus YHR205W, strain SCH9, hits give low values 0.747 | locus YIL147C, strain SLN1, hits give low values 0.895 | locus YJL095W, strain BCK1, hits give low values 0.676 | locus YJL128C, strain PBS2, hits give low values 0.846 | locus YJL157C, strain FAR1, hits give low values 0.803 | locus YJR066W, strain TOR1 (second series), hits give low values 0.882 | locus YJR066W, strain TOR1, hits give low values 0.745 | locus YKL048C, strain ELM1, hits give low values 0.893 | locus YKL067W, strain YNK1, hits give low values 0.825 | locus YKL101W, strain HSL1, hits give low values 0.807 | locus YKL203C, strain TOR2, hits give low values 0.863 | locus YLR133W, strain CKI1, hits give low values 0.762 | locus YLR403W, strain SFP1, hits give low values 0.743 | locus YML070W, strain DAK1, hits give low values 0.777 | locus YMR001C, strain CDC5, hits give low values 0.891 | locus YMR205C, strain PFK2 (second series), hits give low values 0.769 | locus YMR277W, strain FCP1, hits give low values 0.9 | locus YNL020C, strain ARK1, hits give low values 0.745 | locus YNL161W, strain CBK1, hits give low values 0.904 | locus YNL183C, strain NPR1, hits give low values 0.759 | locus YNL207W, strain RIO2, hits give low values 0.893 | locus YNL222W, strain SSU72, hits give low values 0.906 | locus YNL307C, strain MCK1 (second series), hits give low values 0.833 | locus YOL078W, strain AVO1, hits give low values 0.897 | locus YOL136C, strain PFK27, hits give low values 0.846 | locus YOR061W, strain CKA2, hits give low values 0.842 | locus YOR119C, strain RIO1, hits give low values 0.936 | locus YOR231W, strain MKK1, hits give low values 0.829 | locus YOR329C, strain SCD5, hits give low values 0.913 | locus YPL031C, strain PHO85, hits give low values 0.796 | locus YPL153C, strain RAD53, hits give low values 0.799 | locus YPL204W, strain HRR25, hits give low values 0.797 | locus YPR106W, strain ISR1, hits give low values 0.911 | locus YPR111W, strain DBF20, hits give low values 0.887 | strain NNK1, hits give low values 0.899 | strain TSCII, hits give low values 0.892
active: locus YBL105C, strain PKC1, hits give low values 0.897 | locus YBR135W, strain CKS1, hits give low values 0.888 | locus YDL017W, strain CDC7, hits give low values 0.895 | locus YDL108W, strain KIN28, hits give low values 0.896 | locus YDL132W, strain cdc53, hits give low values 0.879 | locus YDR052C, strain DBF4, hits give low values 0.884 | locus YDR226W, strain ADK1, hits give low values 0.877 | locus YFL009W, strain cdc4, hits give low values 0.888 | locus YFR003C, strain YPI1, hits give low values 0.897 | locus YFR028C, strain CDC14, hits give low values 0.884 | locus YHR030C, strain SLT2, hits give low values 0.768 | locus YJR016C, strain ILV3, hits give low values 0.895 | locus YKL193C, strain SDS22, hits give low values 0.885 | locus YLR113W, strain HOG1, hits give low values 0.669 | locus YNL006W, strain LST8, hits give low values 0.893 | locus YPL209C, strain IPL1, hits give low values 0.895 | locus YPL256C, strain CLN2, hits give low values 0.756 | locus YPR025C, strain CCL1, hits give low values 0.894

CCCn1c(=O)c2[nH]c(-c3ccc(OCC(=O)Nc4ccc(C#N)cc4)cc3)nc2n(CCC)c1=O
inactive: locus YAL040C, strain CLN3, hits give low values 0.979 | locus YCL061C, strain MRC1 (second series), hits give low values 0.998 | locus YDR363W, strain ESC2, hits give low values 1.02 | locus YER002W, strain NOP16, hits give low values 1 | locus YGR229C, strain SMI1, hits give low values 0.995 | locus YMR263W, strain SAP30, hits give low values 0.982 | locus YMR307W, strain GAS1, hits give low values 1.02 | locus YNL153C, strain GIM3, hits give low values 1.01 | locus YNL175C, strain NOP13, hits give low values 0.994 | locus YNL197C, strain WHI3, hits give low values 0.978 | locus YNL224C, strain SQS1, hits give low values 0.992 | locus YOR083W, strain WHI5 (second series), hits give low values 0.992 | locus YPL055C, strain LGE1, hits give low values 0.998 | locus YPL241C, strain CIN2, hits give low values 0.973
